The source holds several records for some structures; these can differ, active in one and inactive in another. The source made the active and inactive calls. Rule for the calls: active = hit-call score of the fitted dose curve at least 0.9, where 1 is the maximum; inactive = score below 0.9.

Among the data in PubChem BioAssay (EPA / NIEHS) are outcome and AC50 values, retold here.

The nature of this assay: ATG_TAL_CIS: Attagene CIS-FACTORIAL HepG2 Assay for human TAL Basal Promoter (AID 2282966). To be noted: HepG2 Attagene cis-factorial TAL promoter reporter; actives raise or lower the signal. How it is done:
ATG_CIS is a cell-based, multiplexed-readout assay that uses HepG2, a human liver cell line, with measurements taken at 24 hours after chemical dosing in a 24-well plate.ATG_TAL_CIS is one of 52 assay component(s) measured or calculated from the ATG_CIS assay. It is designed to make measurements of mRNA induction, a form of inducible reporter, as detected with fluorescence intensity signals by Reverse transcription polymerase chain reaction (RT-PCR) and Capillary electrophoresis technology.Data from the assay component ATG_TAL_CIS was analyzed into 1 assay endpoint. This assay endpoint, ATG_TAL_CIS, was analyzed with bidirectional fitting relative to DMSO as the negative control and baseline of activity. Using a type of inducible reporter, measures of mRNA for gain or loss-of-signal activity can be used to understand the background control at the transcription factor-level as they relate to the gene . Furthermore, this assay endpoint can be referred to as a secondary readout, because this assay has produced multiple assay endpoints where this one serves a background control function. To generalize the intended target to other relatable targets, this assay endpoint is annotated to the background measurement intended target family, where the subfamily is internal marker.
Human liver HepG2 cells are transiently transfected with multiple reporter transcription units (MRTUs) in 6-well plates using FuGene 6 reagent (Roche; 3 ml FuGene/1 mg DNA). The MRTU constructs are regulated by a cis-regulating element (promoter). […] A major difference between the CIS and TRANS system is that in CIS activities of endogenous TFs are measured, whereas the TRANS assay evaluates changes in activities of exogenous, chimeric NR-Gal4 proteins. […] At the end of 24 hour incubation, total RNA was isolated using TriZol reagent (Invitrogen). The isolated RNA is then reverse-transcribed using oligo(dT) primer and Mo-MLV reverse transcriptase (Invitrogen) with DNAse I (Ambion) treatment for 30 min. The one-tenth of the produced cDNA was amplified by PCR using Taq DNA polymerase (Invitrogen) and two reporter sequence-specific primers. The PCR products were fluorescently labeled by primer extension with 6-arboxyfluorescein (6-FAM) 5'-labeled reporter sequence-specific primer (2 min at 95 C, 20 s at 68 C and 10 min at 72 C) and these products were digested with 5U of HpaI (New England Biolabs) for 2h at 37 C. The fragments were purified using Qiaquick PCR columns (Qiagen), analyzed on an ABI 3130xL genetic analyzer (Applied Biosystems) with peak positions identified by using a set of X-rhodamine (ROX)-labeled MapMarker1000 molecular weight standards (BioVentures). The raw capillary electrophoresis data was processed using Attagraph software (Attagene).
As for `CCCC(=O)O`, the molecule was called inactive.
In general, AC50 refers to the concentration giving half of the maximal activity seen. For the molecule `CC(=O)O[C@]1(C(C)=O)CC[C@H]2[C@@H]3C=C(Cl)C4=CC(=O)[C@@H]5C[C@@H]5[C@]4(C)[C@H]3CC[C@@]21C`, the AC50 is 47.7 µM (active) and the call was inactive.
Turning to `O=C1c2c(O)cccc2Cc2cccc(O)c21`, the outcome was inactive.
`CC(C)(C)c1ccccc1`: the call was inactive.
As for `COc1ccc(OC(F)(F)F)cc1CN[C@H]1CCCN[C@H]1c1ccccc1`, the call was inactive.
Consider `O=C1O[C@H]([C@H](O)CO)C(O)=C1O`, for which the molecule was classed as inactive.
Consider `C/C=C/c1ccc(OC)cc1`, for which the call was inactive.
Consider `CSc1ccc(Oc2ccc(S(N)(=O)=O)cc2CN(C)C)cc1C`, for which the result was inactive.
Turning to `CCCC[C@H]1CN(CC2CCOCC2)C(=O)OC12CCN(C1(C)CCN(C(=O)c3c(C)ncnc3C)CC1)CC2`, the result was inactive.
On to `CCCCCCCCCCCCCCOS(=O)(=O)O`, for which the molecule was classed as inactive.
For `CCCCC(CC)CO` (stereo not given), the result was inactive.
In the case of `Cc1ccc(-c2cc(C(F)(F)F)nn2-c2ccc(S(N)(=O)=O)cc2)cc1`, the call was inactive.
On the same count and under the same terms, then `COC(=O)CCC(=O)OC`, with “inactive”; and `CC(=O)[C@@]1(O)CC[C@H]2[C@@H]3CCC4=CC(=O)CC[C@]4(C)[C@H]3CC[C@@]21C`, with “inactive”.
Same read-out and setting: then `Cc1cc(Cc2ccc(N)c(C)c2)ccc1N`, with “inactive”.
For the molecule `CC(=O)OC1CC(C)OC(C)O1` (stereo not given), the molecule was classed as inactive.
In the case of `Cn1cnc2c1c(=O)[nH]c(=O)n2C`, the call was inactive.
The same measure, in the same setting: next, `CO[C@@H]1COCC[C@@H]1N[C@@H]1CC[C@@](C(=O)N2CCc3ncc(C(F)(F)F)cc3C2)(C(C)C)C1`: “inactive”; `Cc1cc(SC2=C(O)C[C@@](CCc3ccc(N)cc3)(C(C)C)OC2=O)c(C(C)(C)C)cc1CO`: “inactive”; `COC(=O)[C@H]1[C@H]2C[C@@H]3c4[nH]c5cc(OC)ccc5c4CCN3C[C@H]2C[C@@H](OC(=O)c2cc(OC)c(OC)c(OC)c2)[C@@H]1OC`: “inactive”.
As for `CCN(CC)CCOc1ccc(C(=C(Cl)c2ccccc2)c2ccccc2)cc1`, the outcome was inactive and the AC50 is 13.1 µM (active).
`CC(C)c1cccc(C(C)C)c1`: the molecule was classed as inactive.
On the same count and under the same terms, then `Cc1c(C)c2c(c(C)c1O)CCC(C)(COc1ccc(CC3SC(=O)NC3=O)cc1)O2` (stereo not given), with “inactive”.
In the case of `CCC(C)N(C)C(=O)c1cc2ccccc2c(-c2ccccc2Cl)n1` (stereo not given), the molecule was classed as inactive.
`CCCCC(CC)COC(=O)CCCCCCCC(=O)OCC(CC)CCCC` (stereo not given): the outcome was inactive.
Still for that read-out and setting: next, `CCOCCOCCO`: “inactive”; `CS(=O)(=O)c1ccc([C@@H](C[C@H]2CCC(=O)C2)C(=O)Nc2cnccn2)cc1Cl`: “inactive”.
On to `O=C1OC(c2ccc(O)cc2)(c2ccc(O)cc2)c2ccccc21`, for which the AC50 is 46.8 µM (active).
Consider `O=C(N[C@@H](c1ccccc1)[C@@H]1CCCCN1)c1cccc(C(F)(F)F)c1Cl`, for which the molecule was called inactive.
As to `CCCCCCCCCC[N+](C)(C)[O-]`, the molecule was called inactive.
Take `C#CC(O)C(CC)CCCC` (stereo not given): the call was inactive.
Regarding `CCc1cc(C2=C(C(=O)O)N(c3ccccc3C(F)(F)F)S(=O)(=O)c3ccccc32)cc2c1OCO2`, the result was inactive.
For the molecule `CCCCCCCCCCCCCCCCO`, the call was inactive.
For `CC(C)(O)c1ccc(CNC(=O)c2cccnc2Oc2ccc(F)cc2)cc1`, the call was inactive.
As to `OCC(CO)n1cnc(-c2ccc(F)cc2)c1-c1ccnc(Oc2ccccc2)n1`, the outcome was inactive.
As for `CCc1nc(N)nc(N)c1-c1ccc(Cl)cc1`, the molecule was called inactive.
In the case of `O=Cc1ccccc1C=O`, the result was inactive.
Consider `Nc1nc(Cl)nc2c1ncn2[C@H]1C[C@H](O)[C@@H](CO)O1`, for which the molecule was called inactive.
